The full list was thinned out, with hits kept by preference.
KDM5B inhibitor = inhibitors of human KDM5B histone demethylase | hit rate 2.6% among 220,000 | KDM5B demethylase, FDH-coupled NADH fluorescence (FDH is formaldehyde dehydrogenase) | Q9UGL1 | Potency, µM (titrated, usually from 57.7 µM), most hits filed as inhibitors; active = well fitted inhibition curve with a large enough effect; note: 0% is about no effect; nearly all actives have a fitted effect of over 70% in size
Target sequence (Q9UGL1 whole entry, looked up): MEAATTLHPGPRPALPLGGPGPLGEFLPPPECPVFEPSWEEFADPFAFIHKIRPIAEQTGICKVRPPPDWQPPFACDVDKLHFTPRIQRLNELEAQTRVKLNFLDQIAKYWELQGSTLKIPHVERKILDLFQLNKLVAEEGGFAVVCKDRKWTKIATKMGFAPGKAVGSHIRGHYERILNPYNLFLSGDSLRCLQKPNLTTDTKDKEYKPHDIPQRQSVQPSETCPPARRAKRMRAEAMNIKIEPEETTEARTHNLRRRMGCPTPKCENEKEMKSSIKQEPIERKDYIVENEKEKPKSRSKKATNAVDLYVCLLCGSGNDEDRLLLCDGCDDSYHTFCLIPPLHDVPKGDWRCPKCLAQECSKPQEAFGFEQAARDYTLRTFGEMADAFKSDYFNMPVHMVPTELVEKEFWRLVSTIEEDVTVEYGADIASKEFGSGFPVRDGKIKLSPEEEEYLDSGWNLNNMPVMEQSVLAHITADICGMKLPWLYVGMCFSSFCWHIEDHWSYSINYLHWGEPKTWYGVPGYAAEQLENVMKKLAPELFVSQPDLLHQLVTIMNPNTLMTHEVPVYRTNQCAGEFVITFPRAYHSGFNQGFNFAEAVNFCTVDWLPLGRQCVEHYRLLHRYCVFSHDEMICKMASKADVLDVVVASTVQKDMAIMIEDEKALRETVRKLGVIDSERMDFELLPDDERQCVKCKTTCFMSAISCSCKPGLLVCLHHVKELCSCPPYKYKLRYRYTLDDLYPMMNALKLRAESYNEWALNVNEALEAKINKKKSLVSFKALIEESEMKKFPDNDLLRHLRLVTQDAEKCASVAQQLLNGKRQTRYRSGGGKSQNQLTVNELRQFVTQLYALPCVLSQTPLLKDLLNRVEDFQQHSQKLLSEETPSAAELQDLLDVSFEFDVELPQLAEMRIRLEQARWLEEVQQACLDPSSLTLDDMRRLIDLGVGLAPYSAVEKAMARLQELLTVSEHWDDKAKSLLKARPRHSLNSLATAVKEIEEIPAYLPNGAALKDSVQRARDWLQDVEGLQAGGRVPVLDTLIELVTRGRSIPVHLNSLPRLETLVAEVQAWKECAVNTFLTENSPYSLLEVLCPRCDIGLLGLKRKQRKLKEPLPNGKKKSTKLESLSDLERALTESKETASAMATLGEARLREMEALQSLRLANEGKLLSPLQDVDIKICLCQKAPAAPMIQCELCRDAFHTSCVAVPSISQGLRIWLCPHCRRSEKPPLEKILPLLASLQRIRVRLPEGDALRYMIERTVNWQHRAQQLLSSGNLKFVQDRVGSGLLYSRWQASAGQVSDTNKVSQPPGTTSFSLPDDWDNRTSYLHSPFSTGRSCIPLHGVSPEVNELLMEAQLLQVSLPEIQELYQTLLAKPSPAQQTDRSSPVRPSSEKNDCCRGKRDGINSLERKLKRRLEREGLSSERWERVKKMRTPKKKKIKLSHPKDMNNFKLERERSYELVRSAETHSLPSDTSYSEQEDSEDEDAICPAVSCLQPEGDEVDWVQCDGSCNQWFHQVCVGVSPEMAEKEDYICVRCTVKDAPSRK
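KDM5BΔAP (200 nM final) in 50 mM HEPES pH 7.5, 0.01% Tween-20 was preincubated 10 min at RT with compound over a concentration range. Substrate mix (H3K4me3 12.5 µM, α-KG 25 µM, Fe²⁺, ascorbate, NAD⁺, FDH) was added, and NADH fluorescence change over 30 min gave dose-response curves.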
An asterisk follows results filed as active; i = inactive. Potency is the fitted concentration of half-maximal effect.

SMILES	KDM5B inhibitor
COc1ccc(C(=O)NCc2nnc3ccc(-c4ccc(C)cc4)nn23)c(C)c1	28.2µM*
COC(=O)[C@@H]1CCCN1c1ccc(-c2nc(-c3ccccc3F)no2)cn1	25.1µM*
CCCCc1c(C)nn(-c2nc(C)c(C(=O)Nc3ccc(OC)cc3)s2)c1C	i
Cn1ccnc1C(NC(=O)Nc1ccc(Cl)cc1)c1ccccc1F (stereo not given)	i
Cc1cccc(OCC(=O)NCc2nnc3ccc(-c4ccccc4)nn23)c1	i
COc1cc([N+](=O)[O-])cc2cc(C(=O)N3CCN(C45CC6CC(CC(C6)C4)C5)CC3)c(=O)oc12	i
O=C1NCc2ccccc2CC12CCN(Cc1ccnc3ccccc13)CC2	i
CCN1C(=O)C2CC3(CCN(C(=O)CCc4nc5ccccc5[nH]4)CC3)CN2C1=O (stereo not given)	i
Cc1c(-c2ccc(F)cc2)[n+](=O)c(-c2ccc(Cl)cc2)c(C)n1[O-]	i
O=C(c1ccco1)N1N=C(c2c(-c3ccccc3)c3ccccc3[nH]c2=O)CC1c1ccccc1 (stereo not given)	i
COc1cccc([S+](=O)([O-])N2CCn3cc(C(=O)NCc4ccc(Cl)nc4)nc3C2)c1	i
C=Cc1ccc(CN2C(=O)N(c3ccc(OCC)cc3)S(=O)(=O)c3ccccc32)cc1	i
CN(C)[C@H]1CN(C(=O)c2cccc(NCc3ccc(F)cc3)c2)C[C@@H]1O	i
O=C(O)Cn1ccc2cc(OCC3CCN(C(=O)COc4ccccc4)CC3)cnc21	35.5µM*
O=c1[nH]c(=O)n(Cc2ccccc2)c2c1C(C(F)(F)F)(C(F)(F)F)N=C(c1cccs1)N2	i
CCN(C(=O)c1cccc(F)c1F)[C@@H]1CCN(c2ncccc2C#N)C[C@H]1O	28.2µM*
COCCn1cnc2ccc(-c3cccc(C)c3)nc2c1=O	39.8µM*
Cc1nc(-c2ccccc2)sc1C(=O)N[C@H](C(=O)O)C(C)C	i
O=CN1CCC(n2cnc3cccnc32)CC1	i
CCOc1ncccc1C(=O)N(Cc1nnc(-c2ccccc2)o1)C(C)C	i
Cc1ccc2nc([C@H]3CCN(C(=O)Nc4ccccc4)C3)[nH]c2c1	i
CCOc1ccccc1CN1CCNC(=O)C1CC(=O)N(C)Cc1nonc1C (stereo not given)	i
CC(NC(=O)C(C#N)C(=O)c1ccc(F)cc1)c1ccccc1 (stereo not given)	i
O=C(Cn1nnc(-c2ccc(F)cc2)n1)N1CCOCC1	i
CCN(CC)c1cc(CCC(=O)NCc2ccccc2OC)ccn1	25.1µM*
SMILES	KDM5B inhibitor
CCNC(=O)N[C@H]1C[C@@H](Cc2cc(COc3ccccc3)on2)C1(C)C	i
CCCn1c(CNC(=O)c2ccc(F)cc2)nc2ccccc21	i
CN1CCN(C(=O)c2ccc(N3CC4CC(C3)[C@H]3CCCC(=O)N3C4)nc2)CC1 (stereo not given in full)	i
CCOC(=O)c1[nH]c2ccc(OC)cc2c1NC(=S)N1CCN(c2ccccn2)CC1	i
COc1ccccc1CNC(=O)CS(=O)(=O)c1ccccc1	i
O=S1(=O)NCC2(CCCN(Cc3ccccn3)C2)Oc2ncccc21 (stereo not given)	i
COc1ccc(CN2Cc3[nH]cnc3C[C@H]2C(=O)N(C)Cc2ccccc2)c2ccccc12	i
Cc1ccsc1-c1[nH]nc2ncc(-c3cn[nH]c3)nc12	31.6µM*
CN(Cc1ccccc1)C(=O)C[C@@H]1c2nc(NC(=O)C(C)(C)C)sc2C[C@@H]2[C@](C)(CO)[C@H](O)CC[C@]21C	i
O=C(Nc1ccc(Br)cc1F)Nc1c(NC2CCCC2)c2ccccc2oc1=O	i
Cc1cccc(C)c1NC(=O)COc1ccc(S(=O)(=O)N2CCCC2)cc1C(N)=O	i
CCn1nc(C(=O)Nc2cccc(S(=O)(=O)N3CCCCC3)c2)c2ccccc2c1=O	i
C/C(=N\Nc1ccccc1)c1cccc([N+](=O)[O-])c1	i
Cc1cc(Nc2ncncc2-c2nc(-c3ccccc3)no2)ccc1Cl	i
CC(C)CCn1c(NCc2ccco2)nc2c1c(=O)[nH]c(=O)n2C	i
Cc1ccc(NC(=O)CC2CC3CCC2C3)cc1 (stereo not given)	i
COc1ccc(CN(Cc2ccco2)C(=O)c2cc(=O)c3ccccc3o2)cc1	i
O=C(CSc1nc2ccccc2o1)NC(=O)NC1CCCC1	i
Cc1noc2c(NC3CCN(C)CC3)cc(-c3ccccc3)nc12	i
O=C(NCCCn1cccn1)c1cccnc1N1CC2CC(C1)[C@H]1CCCC(=O)N1C2 (stereo not given in full)	28.2µM*
CNC(=O)c1ccc2cc[nH]c2n1	i
Cc1ccsc1-c1[nH]nc2ncc(-c3ccc(F)cc3)nc12	i
CCOc1ccc(C(C)=O)cc1COC(=O)c1ccc(C(N)=O)cc1	i
O=c1c2c(n(Cc3ccccc3)n1-c1ccccc1)CN(Cc1cccnc1)CC2	31.6µM*
CC(=O)c1ccc(NC(=O)N[C@H]2CO[C@H]3[C@@H]2OC[C@H]3OC(=O)NC2CCCCC2)cc1	i
SMILES	KDM5B inhibitor
CC(C)(C)CC(C)(C)NC(=O)C1CNC(=O)C1 (stereo not given)	i
CN(Cc1ccccc1)C(=O)c1cccc(-c2cnc3ccccc3c2)c1	i
Cc1ccccc1-c1[nH]nc2ncc(-c3ccnn3C)nc12	35.5µM*
COc1cc(C2CC(=O)Nc3c2c(C)nn3-c2ccc3nncn3n2)cc(OC)c1OC (stereo not given)	i
COCc1nnc2n1CCC(NC(=O)c1cc(C3CC3)[nH]n1)CC2 (stereo not given)	i
O=C(NCc1cccnc1)c1nc(-c2ccc(F)cc2)c2cnccn12	28.2µM*
O=C(Nc1nnc(-c2ccncc2)s1)C(=O)c1c[nH]c2ccccc12	i
CCc1nccc(CN2CCC(c3nn(C)c(=O)n3CC)CC2)n1	15.8µM*
CCOC(=O)C1C(=O)C=C(c2ccc(F)cc2)CC1c1ccc(C(C)C)cc1 (stereo not given)	i
Cc1cccc(CN2CCC3(CC2)Cc2ccccc2CNC3=O)c1	i
CC(=O)c1cccc(NC(=O)CSc2nnc3ccc(-c4ccc(Br)cc4)nn23)c1	i
Cc1nn(-c2ccc(Cl)nn2)c2c1C(c1ccc(O)cc1)CC(=O)N2 (stereo not given)	i
Cc1noc(-c2ccn3c(CNC(=O)COc4ccc(F)cc4)nnc3c2)n1	12.6µM*
CN(C)C[C@@H]1CN(c2ncccn2)C[C@H]1NC(=O)c1ccc(Cl)s1	28.2µM*
CCc1ccccc1NC(=O)c1cc2c(=O)[nH]c(C)cn2n1	i
Fc1ccc(CN2CCCC3(CCN(c4cnccn4)C3)C2)cc1F (stereo not given)	28.2µM*
C=CCC1(CO)CCCN(Cc2cc(C3CCCCC3)no2)C1 (stereo not given)	i
O=C(O)C(c1c[nH]c2cc(Br)ccc12)N1CCN(Cc2cccs2)CC1 (stereo not given)	i
Cc1nc2nc(CC(=O)Nc3ccccc3)nn2c(C)c1Cc1ccccc1Cl	i
Cc1ccc2nc(C(=O)N3CCN(c4ccccc4)CC3)cn2c1	i
Cc1cc2oc(=O)cc(CN3CCN(c4ccc(F)cc4)CC3)c2cc1O	i
O=C(O)C(c1c[nH]c2cc(OCc3ccccc3)ccc12)N1CCN(c2cccc(Cl)c2)CC1 (stereo not given)	i
CC1(CNCc2ccccc2)COc2ccc(C(=O)NCc3cccs3)cc2N1 (stereo not given)	31.6µM*
CS(=O)(=O)N1CCC(C2CCN(C(=O)c3ccc[nH]c3=O)C2)CC1 (stereo not given)	i
NCc1ccc(-c2ccccn2)cc1	i
CN(CC(=O)NC1CCCCNC1=O)Cc1ccc(F)cc1F (stereo not given)	i

From PubChem
